Assay outcomes (PubChem BioAssay)
HttQ103 aggreg: qHTS Multiplex Assay to Identify Dual Action Probes in a Cell Model of Huntington: Aggregate Formation (GFP). PC12 HttQ103-GFP aggregates, Acumen cytometry, 40 h. 1.1% of 220,000 active. Potency, µM (doses to about 46.1 µM), inactives show at the top dose activity change, negative = inhibition, hits mostly inhibitors; also: % is scaled to controls: 0 for no effect and ±100 for the full control effect; nearly all actives have a fitted effect of over 60% in size
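Compounds (qHTS titration) were added to PC12 cells expressing an ecdysone-driven HTT exon 1 Q103–GFP fusion after induction with 100 nM tebufenozide. Aggregate formation was measured as GFP objects in cell lysates.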
Lamin A splicing: qHTS Assay for Modulators of Lamin A Splicing; 0.01% of 200,000 active; HeLa LMNA splicing GFP/RFP minigene ratio, 48 h; Potency, µM (highest dose often 46.1 µM), without a hit: top-dose ratio change, negative = inhibition, hits mostly inhibitors; AID 1487, 2009; active = well fitted inhibition curve with a large enough effect in the signal ratio, with a control signal flat, not every such curve was filed as active; inconclusive = small, poorly fitted or top-dose-only effect, or effect the other way, or a change in a side signal; the % refers to the signal ratio; also: % is scaled to controls: 0 for no effect and ±100 for the full control effect
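S3 HeLa cells stably expressing lamin A-EGFP splicing minigene plus DsRed2, 600 cells/well, 48 h compound exposure at 37C. Laser-scanning cytometry; analysed as GFP (500-530 nm)/RFP (575-640 nm) total intensity ratio; 0.5% DMSO vehicle.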
HTT cytoprotect: qHTS Multiplex Assay to Identify Dual Action Probes in a Cell Model of Huntington: Cytoprotection (ATP); AID 1471, 2008; PC12 HTT-Q103 induced, cytoprotection, ATP luminescence, 40 h; 0.14% of 230,000 active; Potency, µM (titrated, usually from 56.4 µM), inactives show cytoprotection (ATP increase), actives largely listed as activators; also: % of control where 0% means no effect; nearly all actives have a fitted effect of over 45% in size
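PC12 cells stably carrying ecdysone-inducible Htt exon 1 (Q103)–GFP were induced with 100 nM tebufenozide (final) alongside library compounds in a dose series. Cytoprotection was scored as retained ATP by ATPlite luminescence.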
HPGD block: qHTS Assay for Inhibitors of HPGD (15-Hydroxyprostaglandin Dehydrogenase). 15-hydroxyprostaglandin dehydrogenase [NAD(+)] (Homo sapiens), P15428. purified HPGD, NADH fluorescence kinetic, PGE2 substrate. Potency, µM, for inactives: at the top dose activity change, negative = inhibition, hits mostly inhibitors. 4.3% of 150,000 active; active = well fitted inhibition curve with a large enough effect, not every such curve was filed as active; inconclusive = small, poorly fitted or top-dose-only effect, or another doubt; inactive = no such curve, though single readings can be large or run the other way; also: % is scaled to controls: 0 for no effect and ±100 for the full control effect
Target sequence (P15428 whole entry, looked up): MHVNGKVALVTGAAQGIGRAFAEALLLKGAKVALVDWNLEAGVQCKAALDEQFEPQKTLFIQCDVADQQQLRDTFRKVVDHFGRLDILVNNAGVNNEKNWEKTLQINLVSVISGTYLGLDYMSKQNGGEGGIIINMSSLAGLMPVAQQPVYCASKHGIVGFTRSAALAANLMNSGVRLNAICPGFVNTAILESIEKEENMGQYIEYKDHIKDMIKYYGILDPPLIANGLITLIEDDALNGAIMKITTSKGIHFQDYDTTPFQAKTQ
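20 nM HPGD preincubated 15 min at room temperature with compound in 50 mM Tris-HCl pH 8, 0.01% Tween 20. Started with 1 mM NAD+ and 30 uM prostaglandin E2; NADH fluorescence (360/450 nm) read 5 times over 30-s intervals, last minus first.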
ALDH1A1 block: qHTS Assay for Inhibitors of Aldehyde Dehydrogenase 1 (ALDH1A1); 7.3% of 220,000 active; Purified ALDH1A1, NADH fluorescence, propionaldehyde substrate; Aldehyde dehydrogenase 1A1 (Homo sapiens), P00352; AID 1030, 2008; Potency, µM (doses to about 75.3 µM), for the others: at the top dose activity, negative = inhibition, actives largely listed as inhibitors; active = well fitted inhibition curve with a large enough effect, not every such curve was filed as active; inconclusive = small, poorly fitted or top-dose-only effect, or another doubt; inactive = no such curve, though single readings can be large or run the other way;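 also: plate controls were no enzyme wells and a reference inhibitor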
Target sequence (P00352 whole entry, looked up): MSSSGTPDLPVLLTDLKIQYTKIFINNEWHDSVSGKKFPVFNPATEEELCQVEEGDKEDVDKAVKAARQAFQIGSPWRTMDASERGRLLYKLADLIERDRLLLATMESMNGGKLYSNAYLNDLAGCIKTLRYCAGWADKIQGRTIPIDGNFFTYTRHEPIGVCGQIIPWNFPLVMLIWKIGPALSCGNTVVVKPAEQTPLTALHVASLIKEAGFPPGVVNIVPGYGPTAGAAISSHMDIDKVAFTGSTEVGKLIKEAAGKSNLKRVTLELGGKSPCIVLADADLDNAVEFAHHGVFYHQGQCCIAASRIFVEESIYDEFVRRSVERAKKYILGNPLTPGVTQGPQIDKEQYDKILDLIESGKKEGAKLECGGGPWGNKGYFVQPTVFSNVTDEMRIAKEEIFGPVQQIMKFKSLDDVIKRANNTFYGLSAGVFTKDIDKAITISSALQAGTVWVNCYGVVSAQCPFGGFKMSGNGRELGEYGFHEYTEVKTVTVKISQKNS
Numbers without * were called inactive; ? = inconclusive; . = no result given; [ ] = dose if it differs, or a comment. Most compounds without a hit are left out; they make up all but 8.8% or so of the library. Unless noted, calls follow the shape of the dose curve; as a rule, active = well fitted curve in the direction sought with a large enough effect; inconclusive = small, poorly fitted or top-dose-only effect, or another doubt; inactive = no such curve, though single readings can be large; an effect the other way counts as inactive or inconclusive. Potency is read from the fitted curve at half-maximal effect.

SMILES	HttQ103 aggreg	Lamin A splicing	HTT cytoprotect	HPGD block	ALDH1A1 block
COc1ccc(C(=O)CCC(C)(C)[N+](=O)[O-])cc1OC	16.5%	5.2%[46 µM]	-5.0%[10 µM]	.	8.91µM*
Cc1ccc(SCc2[nH]nc3c2C(c2cccnc2)C(C#N)=C(N)O3)cc1 (configuration not stated)	6.9%	0.7%	-8.0%	-24.2%	?
O=C(Nc1ccc([N+](=O)[O-])cc1)Nc1ccc(OC(F)F)c(Cl)c1	11.2µM*	?	.	-4.4%	-1.4%
COc1ccc(Nc2ccc([N+](=O)[O-])cc2[N+](=O)[O-])cc1	23.8%[9.22 µM]	22.2%[46 µM]	?	.	?
CC1C/C(=N\NC(=O)c2ccc([N+](=O)[O-])cc2)CC(C)(C)C1 (configuration not stated)	21.1%[9.22 µM]	.	8.8%[10 µM]	.	.
COc1ccc(/C=C2/SC(=S)N(CCC(=O)O)C2=O)cc1	-6.6%	?	-14.8%	-26.5%	?
CNC(=O)CCCCCNS(=O)(=O)c1ccc(C)cc1	4.6%	-4.0%	0.9%[10 µM]	-6.5%	-1.7%
Cc1cc(C)c(S(=O)(=O)N2CCCCC2C(=O)O)c(C)c1 (configuration not stated)	-6.0%	33.7%[46 µM]	-7.0%	.	20.7%
O=C1C2C(C(=O)N1/N=C/c1ccco1)C1C=CC2C12CC2 (configuration not stated)	5.7%	-1.5%	5.3%[10 µM]	-14.6%	10µM*
COc1c2ccccc2nc2occc12	.	.	-27.1%	-13.6%	4.1%
CC(=O)NC1(c2ccc(F)cc2)CCN(C(=O)Nc2ccc(F)cc2F)CC1	3.16µM*	4.4%	-96.7%[10 µM]	-10.0%	7.1%
CCn1cnc2sc(C(=O)N(Cc3ccc(N(C)C)cc3)Cc3ccco3)c(C)c2c1=O	21.8%	?	11.6%[10 µM]	-14.1%	8.91µM*
O=C(O)[C@@H]1CCCN1Cc1ccc2c(c1)OCO2	.	.	2.8%[10 µM]	-10.7%	-1.8%[13.5 µM]
CCOC(=O)c1c(S(=O)(=O)N2CCCC(C(=O)NCc3cccc(OC)c3)C2)c(C)n(C)c1C (configuration not stated)	.	-0.2%[46 µM]	.	.	.
N=C1SC(CC(=O)Nc2ccc([N+](=O)[O-])cc2)C(=O)N1c1ccccc1 (configuration not stated)	7.9%[9.22 µM]	.	16.9%[10 µM]	.	?
COc1ccc(C(C)(C)C)cc1NC(=O)c1c(C)noc1C	0.562µM*	-2.2%	-0.3%	-10.1%	1.2%
CC1=C(C(=O)Nc2ccccc2C)C(c2cccs2)NC(=S)N1 (configuration not stated)	-8.5%	-13.2%	12.5%[10 µM]	-13.8%	12.6µM*
Cc1ccc(NC(=O)CN2CCN(c3ccccc3F)CC2)cc1F	.	3.6%[46 µM]	.	.	.
Cc1cc(=O)oc(C)c1C(=O)OCC(=O)c1ccc2ccccc2c1	-49.9%	0.1%	-5.7%	?	?
Cc1c(CCO)sc[n+]1CC(=O)OCCC12CC3CC(CC(C3)C1)C2	4.2%	10.1%	-15.3%[10 µM]	-0.4%	-8.7%
Cn1nnnc1SCC(=O)Nc1ccccc1-c1ccccc1	-5.6%	6.2%	0.6%	-2.7%	12.6µM*
Cc1cc(-c2nsc(=O)o2)c(S(C)(=O)=O)s1	-9.0%	-8.7%	-1.7%[10 µM]	4.47µM*	2.82µM*
C[N+]1(C)[C@@H]2CC(OC(=O)C(O)(c3cccs3)c3cccs3)C[C@H]1[C@@H]1O[C@@H]12 (some centres not stated)	6.0%	.	22.2%	.	.
CCOc1ccc(N2C(=O)C3Sc4[nH]c(=O)sc4C(/C=C/c4ccccc4)C3C2=O)cc1 (configuration not stated)	?	-9.6%	-8.7%[10 µM]	-20.4%	11.2µM*
CCNc1ncc2nc(-c3ccc(F)cc3)c(=O)n(CCC#N)c2n1	.	.	-5.1%	?	?
SMILES	HttQ103 aggreg	Lamin A splicing	HTT cytoprotect	HPGD block	ALDH1A1 block
COC(=O)c1sccc1S(=O)(=O)N(CC(=O)Nc1cccc(C)c1C)c1ccc(C)c(C)c1	.	-24.2%[46 µM]	.	.	.
O=c1cc(CSc2nnc(COc3ccccc3Cl)o2)nc2sccn12	-0.4%	9.0%	-4.3%	17.8µM*	?
O=C1/C(=C/c2ccccc2)CCC1C1CCCC1 (configuration not stated)	-19.0%	-13.8%	-5.4%[10 µM]	?	-8.0%
N#C/C(=C\c1ccc([N+](=O)[O-])cc1)c1ccccn1	?	-7.6%[46 µM]	-70.3%	.	-15.0%
CC1=C(C(=O)NCc2cccc(Br)c2)C2(CCCCC2)OC1=O	.	-2.4%[46 µM]	.	.	.
O=C(c1cccc(F)c1)N1CCC[C@@]2(CCN(c3ccccc3)C2)C1	.	.	-9.4%	7.94µM*	1.12µM*
O=C(CN1CCOCC1)NN=C1CCCCCCCCCCC1	6.4%	6.4%	29.8%[10 µM]	-0.9%	3.0%
O=C(NCc1ccco1)c1ccccc1-c1nc(-c2ccc(F)cc2)no1	-11.6%[9.22 µM]	.	-5.4%[10 µM]	.	?
CCCCSc1nc2c(c(=O)[nH]1)CCC2	13.9%	5.2%	-16.6%	28.2µM*	-12.2%
O=c1[nH]c2ccc(Cl)cc2c(-c2ccccc2)c1SC(=S)N1CCOCC1	?	12.5%	-50.9%	20µM*	8.91µM*
Cc1cccc(CCNC(=O)C2CCC(CNS(=O)(=O)c3ccccc3)CC2)c1 (configuration not stated)	.	4.6%[46 µM]	.	.	.
Cc1ccc(NC(=O)N/C=C/c2ccco2)cc1	19.3%	-1.9%	-0.2%[10 µM]	-25.6%	7.94µM*
O=C(CN1CCN(C(=O)c2ccco2)CC1)Nc1ccc2c(c1)OCCO2	-4.4%	12.1%	-9.1%	-8.7%	12.6µM*
O=C(CCNS(=O)(=O)c1cccc2nonc12)N1CCN(c2cccc(Cl)c2)CC1	-2.9%[9.22 µM]	-6.6%	23.8%	-9.9%	2µM*
COCCN(C)Cc1cn(-c2ccc(F)cc2F)nc1-c1ccccc1C	?	.	11.1%[10 µM]	.	25.1µM*
COc1cccc([C@@H]2Oc3ccc(Br)cc3C[C@H]2O)c1	.	.	0.1%	-26.6%	5.9%
CCOc1ccc(C(c2nnnn2Cc2ccccc2)N2CCN(C(=O)c3ccco3)CC2)cc1 (configuration not stated)	.	.	-0.8%[10 µM]	.	.
C/C=C/CSc1nc2c(c(=O)[nH]c(=O)n2C)n1Cc1ccc(C)cc1	7.7%	1.8%	26.8%[10 µM]	17.8µM*	10µM*
Cc1ccc(SCCCCN2CCNCC2)cc1	5.7%	?	.	-6.5%	?
NC(=O)c1sc2nc(-c3ccccc3)c3c(c2c1N)CCCC3	6.31µM*	.	-31.5%	.	?
CCOC(=O)COc1ccc2nsnc2c1Cl	23.5%	5.7%	-24.8%	?	?
Cc1ccc2nsnc2c1S(=O)(=O)NCCc1c(C)[nH]c2ccc(F)cc12	15.5%	0.9%	3.1%	-2.4%	-1.0%
COc1ccc2c(c1OC)C(=O)N1c3ccccc3N=C(c3ccc([N+](=O)[O-])cc3)CC21 (configuration not stated)	-9.1%	-13.4%	-11.3%[10 µM]	35.5µM*	10µM*
CC1=NN(C(=O)COc2ccc(C)c(C)c2)C(O)(c2ccccc2)C1 (configuration not stated)	16.0%	5.0%	-2.7%[10 µM]	-13.9%	?
Cc1ccccc1CN1C[C@@H]2C[C@@H](c3cnc(N4CCOCC4)s3)N3CCC[C@@]23C1=O	2.51µM*	?	-68.6%[10 µM]	.	?
CN(C)c1ccc(/C=C2\CCC/C(=C\c3ccccc3)C2=O)cc1	19.4%	?	16.5%[10 µM]	-10.7%	12.6µM*
Cc1c(Br)cc(C(=O)NCc2ccco2)c(C)c1C	13.2%	17.3%	-23.2%	25.1µM*	?
CC(=O)OCCNc1cc(N2CCN(C)CC2)c2noc3c2c1C(=O)c1ccccc1-3	-21.4%	0.9%	-23.1%	-12.3%	-2.6%
